High-throughput results (PubChem BioAssay)
esBAF inh: SWI/SNF esBAF complex inhibition | mouse ES cells, Bmi1-luciferase knock-in reporter, 24 h; 100% = twice the neutral-well signal | reporter increase, % at 12.5 µM | 350,000 tested, 2% active; in the data active means activation above about 40%; inconclusive means no clear call, values can overlap the other calls;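 further: 0% = median of the plate's neutral control wells and 100% = double that signal; a rise in the Bmi1 reporter signal indicates esBAF inhibition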
EWS-Fli block: inhibitors of EWS/Fli oncoprotein transcriptional activity. A673 NR0B1-luciferase reporter, viability-normalised. inhibition, % at 12.6 µM. 350,000 tested, 0.67% active;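 active means mean inhibition of at least 50% after viability correction, with every replicate also passing that limit; inconclusive means mean reaches 50% but only one of two replicates passes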;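 further: firefly luciferase signal divided by Alamar Blue viability fluorescence both relative to DMSO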
MITF act: increases MITF-driven TRPM1 promoter luciferase signal | SK-MEL-5 TRPM1-promoter luciferase, 24 h; % of positive control, neutral wells = 0 | activation, % at 12.5 µM | 300,000 tested, 0.75% active;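 active means mean activation of at least 80% with every replicate also reaching 80%; inconclusive means mean reaches 80% but some replicate falls short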;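 further: 0% = neutral control wells and 100% = parthenolide positive control wells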
PAX8 reporter: lowers PAX8-driven luciferase in RMG-I cells | RMG-I TPO-luciferase reporter, SteadyGlo, 24 h | inhibition, % at 12.6 µM | 360,000 tested, 1.2% active | AID 652154;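 active means mean replicate inhibition at least 60% with every replicate also reaching 60%; inconclusive means only one of the two criteria is met; inactive means mean below 60% and not all replicates reaching 60%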;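 further: luciferase light reporting Pax8 driven TPO promoter activity; plate controls were median of neutral control wells for no effect and mitoxantrone controls for full effect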
Wnt bcat act: activators of Wnt/beta-catenin signaling; Wnt/beta-catenin reporter cell assay, activator, plate reader; activation, % at 9.35 µM; 300,000 tested, 1.2% active; AID 743398; in the data active means activation above about 30%, passing the limit was not always enough; inconclusive means no clear call, values can overlap the other calls;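 further: 0% = neutral control wells and 100% = positive control wells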
MITF TRPM1 inh: MITF TRPM1 promoter inhibition in SK-MEL-5 cells | SK-MEL-5 TRPM1 promoter luciferase, 24 h | inhibition, % at 12.5 µM | 330,000 tested, 0.83% active | AID 488899;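 active means mean inhibition across replicates of 60% or more, whatever share of single replicates reaches that level; inconclusive means some that reach 60%, reason not given; inactive means mean inhibition across replicates below 60%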
Numbers without * were called inactive; ? = inconclusive; / = not tested or not shown. An excerpt weighted towards active compounds, which were near 4% of everything screened.

SMILES | esBAF inh | EWS-Fli block | MITF act | PAX8 reporter | Wnt bcat act | MITF TRPM1 inh
N#Cc1cccc(-c2ccc(C3[C@H]4CNC[C@@H]3N4C(=O)Nc3ccc(F)cc3)cc2)c1 (stereo partly specified) | / | -7.9 | / | 7.1 | / | /
COc1ccc(/C(C#N)=C/c2cccnc2)cc1 | 41.9* | -46.0 | 58.9 | -65.4 | 7.0 | -62.3
COc1ccc(C(=O)O)c(OC)n1 | -5.2 | 14.3 | -4.1 | 10.7 | -1.9 | 4.4
O=S1(=O)N=C(N2CCN(c3ccc(F)cc3)CC2)c2ccccc21 | 45.7* | / | 29.3 | / | / | -25.8
O=C(Nc1ccc(NC(=O)c2ccco2)cc1)c1ccco1 | 45.5* | / | 52.9 | -85.0 | 9.2 | -52.0
Cc1noc(C)c1S(=O)(=O)N(C)C[C@@H]1Oc2ccc(NS(C)(=O)=O)cc2CC(=O)N([C@H](C)CO)C[C@H]1C | -7.1 | -5.0 | / | -0.2 | / | /
CCS(=O)(=O)N1CC2(C1)[C@@H](c1ccccc1)[C@@H](CO)N2C(=O)C1CCC1 | / | -14.1 | / | / | / | /
COCC(=O)Nc1ccc2c(c1)OC[C@@H](C)N(C(=O)c1ccccc1)C[C@H](C)[C@@H](OC)CN(C)C2=O | -4.1 | 1.5 | / | / | / | /
Cc1ccc(S(=O)(=O)N2C[C@H](O)COC[C@H]3O[C@H](CC(=O)NCc4ccc(Cl)c(Cl)c4)CC[C@@H]32)cc1 | -0.8 | -2.1 | / | 43.2 | / | /
CC1=C(C(=O)Nc2ccc(CC(=O)NCc3ccccc3C)cc2)SCCO1 | 49.0* | 4.7 | 58.6 | 18.3 | 9.8 | -53.5
C[C@H]1COC2=C1C(=O)C(=O)c1c2ccc2c1CCCC2(C)C | 29.0 | / | -83.5 | / | / | 84.2*
Cc1cc(N/C=C/C(=O)c2cccs2)ccc1F | 69.4* | -83.5 | 24.1 | -127.0 | 10.9 | -25.0
CN1C(=O)c2cc(NC(=O)c3cscn3)ccc2OC[C@@H]2O[C@@H](CC(=O)NCC3CC3)CC[C@@H]21 | 1.7 | -4.0 | / | -0.9 | / | /
C#CCNC(=O)c1cc(-c2ccccc2)sc1N | / | -9.5 | / | -39.1 | 1.5 | /
C/C(=N/OC(=O)c1ccccc1Br)c1ccc(C)cc1 | 63.7* | -15.3 | 44.2 | -43.5 | 1.5 | -37.8
Cc1ccc(S(=O)(=O)NCc2ccc(C(=O)N3CCN(c4ccc([N+](=O)[O-])cc4)CC3)cc2)cc1 | -31.3 | 20.7 | -53.5 | 88.4* | -1.7 | 52.2
Cc1ccc(CNC(=O)C2(S(=O)(=O)c3ccc(C)cc3)CC2)cc1 | 5.9 | 3.3 | -1.4 | -0.5 | 0.8 | -0.4
COc1ccc2oc(C(=O)NC3CCCCC3)c(C)c2c1 | ? | -50.1 | 112.3* | -160.8 | 28.8 | -113.8
C[C@H](CO)N1C[C@H](C)[C@@H](CN(C)Cc2ccc(C(F)(F)F)cc2)Oc2ccc(NS(=O)(=O)c3ccc(F)cc3)cc2CC1=O | 4.2 | 17.7 | / | 82.8* | / | /
Cc1ccc(-c2nnc(-c3cccc(Br)c3)o2)cc1 | / | / | 53.4 | -172.9 | 52.2* | -47.5
O=C(C1CCCCC1)N1CC2(C1)[C@H](c1ccccc1)[C@H](CO)N2Cc1cncnc1 | / | -2.2 | / | / | / | /
Oc1ccccc1-c1nnc(COc2ccc(Cl)cc2Cl)o1 | 12.1 | -52.6 | 96.0* | -188.6 | ? | -93.8
Cc1noc(C)c1S(=O)(=O)Nc1ccc2c(c1)CC(=O)N([C@H](C)CO)C[C@H](C)[C@H](CN(C)C)O2 | -0.1 | -6.7 | / | -19.0 | / | /
CCCCN1CC(O)=C(c2nc3ccccc3s2)C1=N | 58.3* | / | 71.9 | -91.5 | -0.9 | -68.4
CCOc1ccccc1NC(=O)Nc1ccc2c(c1)CCC2 | 48.0* | -38.3 | 28.3 | -58.5 | 14.8 | -23.9
SMILES | esBAF inh | EWS-Fli block | MITF act | PAX8 reporter | Wnt bcat act | MITF TRPM1 inh
COc1cc(NC(=O)c2cc3ccccc3o2)ccc1NC(=O)c1ccco1 | 10.8 | -0.3 | 4.4 | -1.0 | 1.5 | -4.1
CO[C@@H]1CN(C)C(=O)c2ccc(NC(=O)Cc3ccccc3)cc2OC[C@@H](C)NC[C@@H]1C | -4.5 | 0.0 | / | 2.5 | / | /
CC(=O)Nc1cc(-c2ccc(Cl)cc2)[nH]n1 | 73.6* | -85.6 | 24.7 | -74.8 | -1.9 | -26.6
O=C(NC1CCCC1)c1cccc2c1C(=O)c1ccc(N3CCCCC3)cc1S2(=O)=O | 50.2* | -22.5 | / | -39.6 | 4.2 | /
O=C(Nc1ccc(OCc2ccccc2)cc1)c1cccs1 | 68.5* | -95.9 | / | -93.6 | 17.3 | -90.5
C[C@@H]1CN([C@@H](C)CO)C(=O)c2cc(C#Cc3ccccc3F)cnc2O[C@@H]1CN(C)S(=O)(=O)c1ccccc1F | 0.2 | -4.5 | / | / | / | /
COc1ccccc1C#Cc1ccc2c(c1)O[C@H](CN(C)Cc1ccccc1)[C@@H](C)CN([C@@H](C)CO)S2(=O)=O | 2.2 | 10.2 | / | / | / | /
O=C(C[C@H]1CC[C@@H]2[C@H](COC[C@H](O)CN2C(=O)c2ccccc2)O1)Nc1ccccc1 | 2.3 | / | / | / | / | /
COCC(=O)N1C[C@@H](C)[C@H](OC)CN(C)C(=O)c2ccc(NC(=O)c3cc(C)on3)cc2OC[C@@H]1C | -6.1 | -6.2 | / | -21.5 | / | /
CCC1(O)CC2CN(CCc3c([nH]c4ccccc34)C(C(=O)OC)(c3cc4c(cc3OC)N(C=O)C3C(O)(C(=O)OC)C(OC(C)=O)C5(CC)C=CCN6CCC43C65)C2)C1 (stereo unspecified) | / | 44.3 | / | 83.1* | -20.0 | 51.5
CC(=O)Oc1ccc2occ(-c3ccccc3)c2c1 | 46.6* | -57.4 | 36.4 | -108.5 | 5.7 | -35.4
Cc1ccc(-c2nc3ccccc3s2)cc1NC(=S)NC(=O)/C=C/c1ccco1 | 65.3* | / | -20.8 | / | / | 19.7
C[C@H]1CN([C@@H](C)CO)S(=O)(=O)c2ccc(C#CC3CC3)cc2O[C@H]1CN(C)Cc1ccccc1F | 3.6 | 4.3 | / | / | / | /
CCc1ccc2oc(C(=O)Nc3nonc3CC)c(C)c2c1 | ? | -66.0 | 89.9* | -222.1 | 26.6 | -88.2
Cc1cc(C)n(C(N)=NC(=O)c2ccc([N+](=O)[O-])cc2)n1 | ? | -121.7 | 94.5* | -100.3 | 10.4 | -88.4
CCOC(=O)Cc1c(C)nc2c(-c3cccc(Br)c3)cnn2c1C | / | 14.7 | -2.1 | 6.8 | -1.8 | 5.8
O=C(CSc1ncn(-c2ccccc2)n1)c1cccs1 | 64.2* | / | 90.4* | -235.0 | ? | -91.7
C[C@@H]1CN([C@@H](C)CO)C(=O)c2cc(-c3ccccc3)cnc2O[C@@H]1CN(C)C(=O)NC1CCCC1 | -5.5 | 4.0 | / | 9.0 | / | /
N#Cc1ccc(C(=O)N2CCCCC2c2cc(C(=O)Nc3cccc(C#N)c3)no2)cc1 (stereo unspecified) | -0.2 | -2.5 | / | 1.6 | 35.6* | /
Cc1cccc(/C=N/N2CCN(c3ccccc3)CC2)c1 | 34.6 | / | 99.5* | -105.9 | 19.7 | -106.0
O=C(C[C@H]1CC[C@@H]2[C@H](COC[C@H](O)CN2C(=O)Nc2ccc(Cl)c(Cl)c2)O1)NCc1ccc(Cl)cc1 | -2.7 | -1.3 | / | 13.6 | / | /
CN(C)C(=O)c1ccc(-c2ccc(C3[C@@H]4CN(C(=O)C5CCCC5)C[C@H]3N4)cc2)cc1 (stereo partly specified) | / | -1.8 | / | / | / | /
N#C[C@H]1[C@@H](c2ccc(C#Cc3ccccc3F)cc2)[C@@H](CO)N1C(=O)C1CCCCC1 | 6.7 | 12.1 | / | 81.7* | / | /
Cc1cccc(N2CCN(C(=O)c3[nH]c(C(F)(F)F)nc3-c3ccccc3)CC2)c1C | -45.3 | 35.1 | / | 77.1* | -21.7 | /
Cc1cc(-c2nc3cccnc3s2)ccc1NS(=O)(=O)c1cccs1 | 44.9* | -64.4 | / | / | 25.0 | /
COCC#Cc1ccc2c(c1)O[C@@H](CN(C)S(=O)(=O)c1cccc(OC)c1)[C@@H](C)CN([C@H](C)CO)S2(=O)=O | -2.0 | 20.4 | / | 8.3 | / | /
CO[C@@H]1CN(C)C(=O)c2cc(NC(=O)C3CCCCC3)ccc2OC[C@@H](C)N(Cc2nccs2)C[C@@H]1C | 9.4 | 1.0 | / | 14.1 | / | /
